# Assay results from PubChem BioAssay (Tox21).
# Where “and” joins values, the source holds several entries; their conditions need not be identical. Equal entries are not always repeated. Results filed as inconclusive are left out. Where a call stands in place of a potency, no number is given. Some structures have more than one record in an assay (separate samples or runs), and their calls can disagree. Calls of active or inactive are those of the source. Unless noted, calls come from the whole dose curve; as a rule, active = well fitted curve in the direction sought with a large enough effect in the repeat runs; inconclusive = weak or mixed curves; inactive = no such curve, though single readings can be large; an effect the other way counts as inactive or inconclusive.
# Legend:
# [1] = target: Estrogen receptor beta (Homo sapiens) (UniProt Q92731); test: qHTS assay to identify small molecule agonists of the estrogen receptor beta (ER-beta) signaling pathway (AID 1259377; active = well fitted activation curve with a large enough effect in the signal ratio in the repeat runs, not every such curve was filed as active; the % refers to the signal ratio)
# Sequence of Estrogen receptor beta (Homo sapiens) (Q92731 whole entry, looked up): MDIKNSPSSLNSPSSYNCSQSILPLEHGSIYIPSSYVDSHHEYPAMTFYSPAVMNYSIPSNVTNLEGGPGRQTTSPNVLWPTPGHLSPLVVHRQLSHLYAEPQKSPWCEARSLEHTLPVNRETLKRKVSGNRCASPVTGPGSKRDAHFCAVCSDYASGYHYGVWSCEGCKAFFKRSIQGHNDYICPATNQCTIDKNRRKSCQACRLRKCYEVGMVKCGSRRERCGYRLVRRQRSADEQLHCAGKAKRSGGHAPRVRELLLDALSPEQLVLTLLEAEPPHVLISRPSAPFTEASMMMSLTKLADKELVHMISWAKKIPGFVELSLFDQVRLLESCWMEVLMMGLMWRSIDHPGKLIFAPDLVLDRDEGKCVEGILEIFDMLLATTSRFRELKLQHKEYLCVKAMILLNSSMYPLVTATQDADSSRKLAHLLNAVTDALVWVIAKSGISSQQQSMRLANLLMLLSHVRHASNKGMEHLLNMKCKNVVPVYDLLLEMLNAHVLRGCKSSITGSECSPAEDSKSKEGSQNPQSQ
# Procedure, shortened: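 Beta-lactamase reporter readout: fluorescence of LiveBLAzer B/G FRET substrate after 2 h at room temperature, following 16 h compound treatment of ER-beta-UAS-bla HEK293T cells at 37C in 2% charcoal-stripped FBS medium.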
# [2] = target: Estrogen receptor beta (Homo sapiens) (UniProt Q92731); test: qHTS assay to identify small molecule antagonists of the estrogen receptor beta (ER-beta) signaling pathway (AID 1259378; active = well fitted inhibition curve with a large enough effect in the signal ratio in the repeat runs, not every such curve was filed as active; the % refers to the signal ratio; note: potency is the fitted concentration of half-maximal effect)
# Procedure, shortened: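 Antagonist mode: compounds added to beta-lactamase reporter HEK293T ER-beta-UAS cells stimulated with E2 (1nM final), 16 hr at 37C. LiveBLAzer B/G FRET substrate, 2 hours room temperature, fluorescence read-out.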
# [3] = qHTS assay to identify small molecule agonists of the androgen receptor (AR) signaling pathway in the presence of an antagonist - cell viability counter screen (AID 1259379); note: nearly all actives have a fitted effect of over 25% in size; note: potency is the fitted concentration of half-maximal effect
# Procedure, shortened: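 Each compound was tested at 15 concentrations on MDA-kb2 cells in the presence of 3.0uM nilutamide. Viability was measured by CellTiter-Fluor fluorescence after a 16 hr incubation at 37C in a CO2-free atmosphere.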
# [4] = qHTS assay to identify small molecule agonists of the estrogen receptor beta (ER-beta) signaling pathway - cell viability counter screen (AID 1259380); note: nearly all actives have a fitted effect of over 30% in size; note: potency is the fitted concentration of half-maximal effect
# Procedure, shortened: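 Compounds dissolved in DMSO were pin-transferred onto ER-beta-UAS-bla HEK293T cells that had settled 6 hr, and exposure ran 16 hr at 37C. Following the reporter read, CellTiter-Glo luminescence after 30 min at room temperature indicated cytotoxicity.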
# [5] = qHTS assay to identify small molecule antagonists of the estrogen receptor beta (ER-beta) signaling pathway - cell viability counter screen (AID 1259382); note: nearly all actives have a fitted effect of over 55% in size; note: potency is the fitted concentration of half-maximal effect
# Procedure, shortened: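 CellTiter-Glo ATP luminescence measured after the LiveBLAzer read in the same wells; ER-beta-UAS-bla HEK293T cells, 16 hr compound treatment with 1nM 17-beta-estradiol agonist at 37C, 5% CO2.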
# [6] = target: Estrogen receptor (Homo sapiens) (UniProt P03372); test: qHTS assay to identify small molecule agonists of the estrogen receptor alpha (ER-alpha) signaling pathway in the presence of an antagonist (AID 1259383; calls by dose curve; note: top concentration of the series differs between compounds; nearly all actives have a fitted effect of over 15% in size)
# Sequence of Estrogen receptor (Homo sapiens) (P03372 whole entry, looked up): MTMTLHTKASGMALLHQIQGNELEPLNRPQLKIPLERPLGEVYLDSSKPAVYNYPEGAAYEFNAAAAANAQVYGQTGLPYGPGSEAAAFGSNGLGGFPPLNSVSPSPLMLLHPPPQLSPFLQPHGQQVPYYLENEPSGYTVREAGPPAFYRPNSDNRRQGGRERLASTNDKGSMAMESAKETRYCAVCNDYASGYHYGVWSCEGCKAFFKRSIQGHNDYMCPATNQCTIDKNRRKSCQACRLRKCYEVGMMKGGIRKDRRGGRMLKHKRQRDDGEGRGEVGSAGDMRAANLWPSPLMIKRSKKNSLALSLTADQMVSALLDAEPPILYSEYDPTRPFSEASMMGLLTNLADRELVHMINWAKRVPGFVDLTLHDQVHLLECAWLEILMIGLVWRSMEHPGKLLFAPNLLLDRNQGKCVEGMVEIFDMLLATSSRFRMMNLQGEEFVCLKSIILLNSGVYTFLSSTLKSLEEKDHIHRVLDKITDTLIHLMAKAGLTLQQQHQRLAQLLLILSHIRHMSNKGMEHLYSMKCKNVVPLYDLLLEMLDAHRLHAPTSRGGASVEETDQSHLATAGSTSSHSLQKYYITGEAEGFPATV
# Procedure, shortened: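 Luminescent ERE-luciferase reporter, VM7Luc4E2 cells (endogenous ER-alpha); 10.0nM ICI-182,780 final; 15-point compound titration; 22hr at 37C; ONE-Glo, 30min RT.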
# [7] = qHTS assay to identify small molecule agonists or antagonists of the thyroid stimulating hormone receptor (TSHR) signaling pathway - wild type cell line counter screen (AID 1259384; calls by dose curve)
# Procedure, shortened: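 Counter screen in untransfected Hek293: compounds (15-point titration, triplicate) plus phosphodiesterase inhibitor Ro20-1724 added after 18 h plating; 30 min RT. Intracellular cAMP via competitive d2/cryptate immunoassay, 1 h incubation.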
# [8] = target: Thyrotropin receptor (Homo sapiens) (UniProt P16473); test: qHTS assay to identify small molecule antagonists of the thyroid stimulating hormone receptor (TSHR) signaling pathway (AID 1259385; calls by dose curve; note: nearly all actives have a fitted effect of over 20% in size)
# Sequence of Thyrotropin receptor (Homo sapiens) (P16473 whole entry, looked up): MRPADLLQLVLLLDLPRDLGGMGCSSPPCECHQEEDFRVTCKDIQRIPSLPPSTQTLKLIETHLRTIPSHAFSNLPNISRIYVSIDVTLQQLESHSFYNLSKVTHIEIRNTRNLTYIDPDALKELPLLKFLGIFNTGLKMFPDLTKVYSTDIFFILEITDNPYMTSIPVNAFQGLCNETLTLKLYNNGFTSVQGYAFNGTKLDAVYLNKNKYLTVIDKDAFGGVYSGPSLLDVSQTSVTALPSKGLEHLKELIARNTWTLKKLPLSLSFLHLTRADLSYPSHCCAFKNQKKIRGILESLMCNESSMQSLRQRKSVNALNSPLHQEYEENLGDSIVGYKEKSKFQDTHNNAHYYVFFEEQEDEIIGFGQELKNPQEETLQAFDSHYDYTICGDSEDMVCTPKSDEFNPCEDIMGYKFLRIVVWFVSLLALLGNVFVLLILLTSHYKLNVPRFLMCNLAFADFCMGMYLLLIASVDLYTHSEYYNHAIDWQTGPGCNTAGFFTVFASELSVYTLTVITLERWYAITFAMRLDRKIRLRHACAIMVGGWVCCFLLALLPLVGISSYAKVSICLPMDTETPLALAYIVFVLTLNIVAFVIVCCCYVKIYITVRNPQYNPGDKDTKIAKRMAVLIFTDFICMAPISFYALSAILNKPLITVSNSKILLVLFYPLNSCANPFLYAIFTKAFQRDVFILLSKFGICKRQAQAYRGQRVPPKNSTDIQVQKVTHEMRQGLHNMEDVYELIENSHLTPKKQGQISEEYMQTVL
# Procedure, shortened: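 Antagonist mode: compound-treated TSHR-expressing HEK293 cells were stimulated with 1.5 ng/mL TSH (final) in presence of Ro20-1724 for 30 min at RT. HTRF cAMP detection after 1 h; each compound tested at 15 concentrations, triplicate.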
# [9] = qHTS assay to identify small molecule agonists of the estrogen receptor alpha (ER-alpha) signaling pathway in the presence of an antagonist - cell viability counter screen (AID 1259386);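 note: cells exposed to compounds for 22 h at 37 °C before the viability read; nearly all actives have a fitted effect of over 30% in size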; note: potency is the fitted concentration of half-maximal effect
# Procedure, shortened: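 Using estrogen-depleted VM7Luc4E2 cells, the 15-concentration compound series was applied together with 10.0nM ICI-182,780 and incubated 22hr at 37C/5% CO2. Cell viability was then scored by CellTiter-Fluor.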
# [10] = target: Progesterone receptor (Homo sapiens) (UniProt P06401); test: qHTS assay to identify small molecule agonists of the progesterone receptor (PR) signaling pathway (AID 1346784; calls by dose curve; note: nearly all actives have a fitted effect of over 30% in size)
# Sequence of Progesterone receptor (Homo sapiens) (P06401 whole entry, looked up): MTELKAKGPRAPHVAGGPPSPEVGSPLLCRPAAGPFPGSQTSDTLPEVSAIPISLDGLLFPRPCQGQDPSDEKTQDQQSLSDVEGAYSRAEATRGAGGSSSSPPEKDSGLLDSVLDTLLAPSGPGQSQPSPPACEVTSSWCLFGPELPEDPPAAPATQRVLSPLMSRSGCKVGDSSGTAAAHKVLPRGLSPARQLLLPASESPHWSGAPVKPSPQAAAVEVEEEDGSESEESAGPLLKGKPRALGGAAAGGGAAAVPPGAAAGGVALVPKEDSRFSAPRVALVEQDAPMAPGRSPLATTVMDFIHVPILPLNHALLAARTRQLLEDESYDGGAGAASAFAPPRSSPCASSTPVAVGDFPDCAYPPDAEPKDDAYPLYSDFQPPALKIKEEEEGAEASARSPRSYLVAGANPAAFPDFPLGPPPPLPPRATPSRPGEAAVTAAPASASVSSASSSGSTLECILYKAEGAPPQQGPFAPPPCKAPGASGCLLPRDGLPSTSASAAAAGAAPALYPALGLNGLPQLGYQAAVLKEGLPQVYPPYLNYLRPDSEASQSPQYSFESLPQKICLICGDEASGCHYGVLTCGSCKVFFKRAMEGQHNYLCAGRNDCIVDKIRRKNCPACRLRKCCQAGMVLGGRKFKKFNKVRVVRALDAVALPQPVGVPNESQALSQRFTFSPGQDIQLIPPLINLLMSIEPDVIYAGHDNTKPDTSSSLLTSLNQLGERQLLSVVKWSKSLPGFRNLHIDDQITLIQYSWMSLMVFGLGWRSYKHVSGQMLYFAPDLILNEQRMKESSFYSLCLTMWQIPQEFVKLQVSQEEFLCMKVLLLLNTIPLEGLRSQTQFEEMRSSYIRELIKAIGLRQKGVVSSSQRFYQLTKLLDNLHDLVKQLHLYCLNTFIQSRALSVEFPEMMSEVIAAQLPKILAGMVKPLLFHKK
# Procedure, shortened: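 HEK 293T PR-UAS-bla reporter cells, 2% charcoal-stripped FBS; 6 hr settle at 37C/5% CO2, compound (DMSO) 16 hr, LiveBLAzer B/G FRET substrate 2 hr RT, fluorescence intensity read.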
# [11] = target: Progesterone receptor (Homo sapiens) (UniProt P06401); test: qHTS assay to identify small molecule antagonists of the progesterone receptor (PR) signaling pathway (AID 1346795; active = well fitted inhibition curve with a large enough effect in the signal ratio in the repeat runs, not every such curve was filed as active; the % refers to the signal ratio; note: potency is the fitted concentration of half-maximal effect)
# Procedure, shortened: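 Beta-lactamase reporter, HEK293T PR-UAS-bla line; 2% charcoal-stripped FBS; 6 hr pre-incubation, 37C/5% CO2. Compound + R5020 1 nM final, 16 hr. LiveBLAzer B/G FRET substrate, 2 hr RT; fluorescence intensity read.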
# [12] = qHTS assay to identify small molecule antagonists of the progesterone receptor (PR) signaling pathway - cell viability counter screen (AID 1346798); note: nearly all actives have a fitted effect of over 50% in size; note: potency is the fitted concentration of half-maximal effect
# Procedure, shortened: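 Luminescence readout (CellTiter-Glo, 30 min, RT) of viability in PR-UAS-bla HEK293T cells exposed to compound and R5020 agonist for 16 hr at 37C, 5% CO2; run in the same wells as the beta-lactamase reporter read.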
# [13] = qHTS assay to identify small molecule agonists of the progesterone receptor (PR) signaling pathway - cell viability counter screen (AID 1346799; calls by dose curve; note: nearly all actives have a fitted effect of over 45% in size)
# Procedure, shortened: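 HEK293T PR-UAS-bla, 3,000 cells/well, 2% charcoal-stripped FBS; 6 h settle, compound 16 h at 37C/5% CO2; LiveBLAzer 2 h RT, then CellTiter-Glo 30 min RT, luminescence read.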
# [14] = qHTS assay to identify small molecule antagonists of the TGF-beta/Smad signaling pathway - cell viability counter screen (AID 1346824); note: nearly all actives have a fitted effect of over 50% in size
# Procedure, shortened: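 Cytotoxicity counter-screen run in the same wells as the beta-lactamase Smad reporter read: CellTiter-Glo luminescence after 30 min at room temperature. HEK 293T SBE-bla cells had 5 hr compound exposure at 37 C with TGF-beta1 (0.25 ng/mL stock).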
# [15] = qHTS assay to identify small molecule agonists of the TGF-beta/Smad signaling pathway - cell viability counter screen (AID 1346829); note: nearly all actives have a fitted effect of over 45% in size; note: potency is the fitted concentration of half-maximal effect
# Procedure, shortened: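 CellTiter-Glo luminescence readout; SBE-bla HEK 293T cells, overnight plating, compound 5 hr at 37 C/5% CO2, then bla substrate 2 hr RT, then CellTiter-Glo 30 min RT.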
# [16] = qHTS assay to identify small molecule agonists of the TGF-beta/Smad signaling pathway (AID 1346859; active = well fitted activation curve with a large enough effect in the signal ratio in the repeat runs, not every such curve was filed as active; the % refers to the signal ratio; note: series mostly up to about 77 µM)
# Procedure, shortened: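 Read-out: fluorescence at 460 and 530 nm (405 nm excitation) after a 2 hr room-temperature incubation with beta-lactamase FRET substrate. SBE-bla HEK 293T cells had been treated with test compounds for 5 hr at 37 C.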
# [17] = target: Thyrotropin-releasing hormone receptor (Homo sapiens) (UniProt P34981); test: qHTS assay to identify small molecule antagonists of the thyrotropin-releasing hormone receptor (TRHR) signaling pathway (AID 1346877; active = well fitted inhibition curve with a large enough effect in the repeat runs, not every such curve was filed as active; note: series mostly up to about 51 µM)
# Sequence of Thyrotropin-releasing hormone receptor (Homo sapiens) (P34981 whole entry, looked up): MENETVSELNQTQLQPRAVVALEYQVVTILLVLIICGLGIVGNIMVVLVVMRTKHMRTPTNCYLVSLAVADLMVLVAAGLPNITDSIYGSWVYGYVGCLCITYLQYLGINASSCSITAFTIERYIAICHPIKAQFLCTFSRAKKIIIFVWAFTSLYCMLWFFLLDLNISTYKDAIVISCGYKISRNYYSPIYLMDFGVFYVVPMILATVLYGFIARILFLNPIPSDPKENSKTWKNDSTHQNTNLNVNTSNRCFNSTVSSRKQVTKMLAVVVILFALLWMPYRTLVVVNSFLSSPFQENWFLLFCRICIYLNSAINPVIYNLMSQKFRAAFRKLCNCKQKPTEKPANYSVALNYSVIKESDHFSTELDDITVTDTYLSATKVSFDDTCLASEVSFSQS
# Procedure, shortened: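 Calcium signal in dye-loaded TRHR/HEK293 cells; compounds added 5 min before TRH (1 nM final); fluorescence monitored 3 min at 1 s steps.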
# [18] = target: Thyrotropin-releasing hormone receptor (Homo sapiens) (UniProt P34981); test: qHTS assay to identify small molecule agonists of the thyrotropin-releasing hormone receptor (TRHR) signaling pathway (AID 1346891; calls by dose curve;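 note: HEK293 cells expressing TRHR with calcium dye readout; series mostly up to about 58 µM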)
# Procedure, shortened: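 HEK293/TRHR cells, 1500 per well, 18 h 37 °C; Ca dye 2 h 37 °C; pin-tool compound addition (agonist mode); kinetic fluorescence 3 min, 1 s reads; 15 concentrations, triplicate.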
# [19] = Human pregnane X receptor (PXR) small molecule agonists, qHTS cell viability counter screen (AID 1346977); note: nearly all actives have a fitted effect of over 50% in size; note: potency is the fitted concentration of half-maximal effect
# Procedure, shortened: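 Fluorescence read-out (CellTiter-Fluor) of viability in PXR-Luc HepG2 cells, multiplexed with the luciferase agonist read. Compounds in DMSO added after 5hr plating; 24hr total exposure at 37C, 5% CO2.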
Compound,Potency [1],Potency [2],Potency [3],Potency [4],Potency [5],Potency [6],outcome [7],Potency [8],Potency [9],Potency [10],Potency [11],Potency [12],Potency [13],Potency [14],Potency [15],outcome [16],Potency [17],Potency [18],Potency [19]
Cc1ccc(C(=O)Cl)cc1,inactive,inactive,inactive,inactive,inactive,inactive,inactive,inactive,inactive,inactive,inactive,inactive,inactive,inactive,inactive,inactive,inactive,inactive,inactive
O=c1[nH]c2ccccc2n1C1CCN(CCCC(c2ccc(F)cc2)c2ccc(F)cc2)CC1,inactive,17.2 µM (active),24.3 µM (active),27.3 µM (active) and 21.1 µM (active),30.6 µM (active) and 29.8 µM (active),inactive,inactive,inactive,54.5 µM (active),,26.6 µM (active),30.6 µM (active),,,49 µM (active) and inactive,inactive,,,21.7 µM (active) and 26.6 µM (active)
CC(C)CBr,inactive,inactive,inactive,inactive,inactive,inactive,inactive,inactive,inactive,inactive,inactive,inactive,inactive,inactive,inactive,inactive,inactive,inactive,inactive
